Assay results from ChEMBL document CHEMBL5606458, “ASAP - ZIKV NS2B-NS3 protease fluorescence single point” (2024).
The whole screen tested about 2,700 compounds, of which about 160 (5.9%) showed an effect of 50% or more. Many of the other results were omitted from the sample, so strong results are more common in it than they were.

Target: Nonstructural protein 3 (Zika virus) (UniProt A0A024AXB9)
[1] = PRVABC59, Concentration 50.0 uM, Number of replicates 1.0
[2] = PRVABC59, Concentration 15.0 uM, Number of replicates 1.0

Sequence of Nonstructural protein 3 (Zika virus) (A0A024AXB9 as listed by the source): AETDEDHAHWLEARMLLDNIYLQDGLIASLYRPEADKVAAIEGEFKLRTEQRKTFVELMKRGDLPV

Question: With `CN1C(=O)c2ccc(NC(=O)C3CCN(c4ccc(C=O)cc4)CC3)cc2C1=O` as the compound, how does the inhibition [1] read?
Answer: 28.5%

Question: For `c1ccc2[nH]c(CC3CCN(c4ncnc5[nH]ccc45)CC3)nc2c1`, which inhibition (PRVABC59, Concentration 49.5 uM, Number of replicates 2.0, Standard deviation 0.8729323765409018 %) is on record?
Answer: -3.7%

Question: What about the inhibition (PRVABC59, Concentration 99.01 uM, Number of replicates 2.0, Standard deviation 2.6991147561762485 %) of the same compound?
Answer: 1.52%

Question: And the inhibition (PRVABC59, Concentration 198.0 uM, Number of replicates 2.0, Standard deviation 4.214592802372255 %)?
Answer: 7.18%

Question: How did the inhibition [2] turn out when `CC(CNC(=O)c1cc(Cl)ccc1NS(=O)(=O)c1ccc(Oc2ccccc2Cl)cc1)(c1ccccc1)c1ccccc1` was run?
Answer: 31.7%

Question: How did the inhibition [2] turn out when `COc1cccc(CCNC(=O)c2cc(Cl)ccc2NS(=O)(=O)c2ccc(Oc3ccccc3Cl)cc2)c1` was run?
Answer: 27.6%

Question: How did the inhibition [2] turn out when `O=C(c1cc(Cl)ccc1NS(=O)(=O)c1ccc(Oc2ccccc2Cl)cc1)N1CCN(c2ccccc2O)CC1` was run?
Answer: -1.02%

Question: `C[C@@H](c1ccccc1)N(Cc1ccncc1)C(=O)C1CCN(c2ccc(C=O)cc2)CC1` was tested. Which inhibition [1] did it give?
Answer: 21.5%

Question: For `O=C(Nc1ccc2scnc2c1)c1cc(Cl)ccc1NS(=O)(=O)c1ccc(Oc2ccccc2Cl)cc1`, which inhibition [2] is on record?
Answer: 71.2%

Question: With `O=C(Nc1ccc(Br)nc1)c1cc(Cl)ccc1NS(=O)(=O)c1ccc(Oc2ccccc2Cl)cc1` as the compound, how does the inhibition [2] read?
Answer: 35.2%

Question: For `O=C(Nc1ccc(Cl)c(Cl)c1)c1cc(Cl)ccc1NS(=O)(=O)c1ccc(Oc2ccccc2Cl)cc1`, which inhibition [2] is on record?
Answer: 37.7%

Question: `O=C(c1cc(Cl)ccc1NS(=O)(=O)c1ccc(Oc2ccccc2Cl)cc1)N1CCN(CCc2ccncc2)CC1` was tested. Which inhibition [2] did it give?
Answer: 6.55%

Question: How did the inhibition [2] turn out when `O=C(Nc1ccc(I)cc1F)c1cc(Cl)ccc1NS(=O)(=O)c1ccc(Oc2ccccc2Cl)cc1` was run?
Answer: 67.5%

Question: `O=C(c1cc(Cl)ccc1NS(=O)(=O)c1ccc(Oc2ccccc2Cl)cc1)N1CCN(CCc2ccccc2)CC1` was tested. Which inhibition [2] did it give?
Answer: 53.5%

Question: With `O=C(c1cc(Cl)ccc1NS(=O)(=O)c1ccc(Oc2ccccc2Cl)cc1)N1CCCN(CCCc2ccccc2)CC1` as the compound, how does the inhibition [2] read?
Answer: 11.4%

Question: With `Cc1cc(I)ccc1NC(=O)c1cc(Cl)ccc1NS(=O)(=O)c1ccc(Oc2ccccc2Cl)cc1` as the compound, how does the inhibition [2] read?
Answer: 20.7%

Question: Which inhibition [2] does the source give for `O=C(Nc1cccc(N2CCOCC2)c1)c1cc(Cl)ccc1NS(=O)(=O)c1ccc(Oc2ccccc2Cl)cc1` here?
Answer: 66.3%

Question: For `O=C(Nc1ccc(N2CCOCC2=O)cc1)c1cc(Cl)ccc1NS(=O)(=O)c1ccc(Oc2ccccc2Cl)cc1`, which inhibition [2] is on record?
Answer: 48.5%

Question: Which inhibition [2] does the source give for `C[C@H](NC(=O)c1cc(Cl)ccc1NS(=O)(=O)c1ccc(Oc2ccccc2Cl)cc1)c1ccc(N2CCOCC2)cc1` here?
Answer: 18.7%

Question: For `O=C(Nc1cc(Cl)c(F)cc1F)c1cc(Cl)ccc1NS(=O)(=O)c1ccc(Oc2ccccc2Cl)cc1`, which inhibition [2] is on record?
Answer: 26.5%

Question: For `O=C(c1cc(Cl)ccc1NS(=O)(=O)c1ccc(Oc2ccccc2Cl)cc1)N1CCC(N2CCCC2=O)CC1`, which inhibition [2] is on record?
Answer: -2.59%

Question: With `Cn1ccc(CN2CC[C@H](c3c[nH]c4ccccc34)C2)cc1=O` as the compound, how does the inhibition (PRVABC59, Concentration 49.5 uM, Number of replicates 2.0, Standard deviation 0.9869168424646743 %) read?
Answer: 2.74%

Question: What about the inhibition (PRVABC59, Concentration 99.01 uM, Number of replicates 2.0, Standard deviation 1.3893738957347146 %) of the same compound?
Answer: 5.37%

Question: And the inhibition (PRVABC59, Concentration 198.0 uM, Number of replicates 2.0, Standard deviation 1.456023236095902 %)?
Answer: 9.72%

Question: Which inhibition [2] does the source give for `O=C(c1cc(Cl)ccc1NS(=O)(=O)c1ccc(Oc2ccccc2Cl)cc1)N1CCN(Cc2cc(F)ccc2F)CC1` here?
Answer: 17.7%

Question: How did the inhibition [2] turn out when `COc1cc(CNC(=O)c2cc(Cl)ccc2NS(=O)(=O)c2ccc(Oc3ccccc3Cl)cc2)cc(OC)c1OC` was run?
Answer: 19.3%

Question: With `O=Cc1ccc(N2CCC(C(=O)Nc3cccc(Br)c3)CC2)cc1` as the compound, how does the inhibition [1] read?
Answer: 23.9%

Question: `O=C(Nc1ccc(-c2ccccn2)cc1)c1cc(Cl)ccc1NS(=O)(=O)c1ccc(Oc2ccccc2Cl)cc1` was tested. Which inhibition [2] did it give?
Answer: 58.7%

Question: How did the inhibition [2] turn out when `O=C(Nc1ccccc1-c1ccccc1)c1cc(Cl)ccc1NS(=O)(=O)c1ccc(Oc2ccccc2Cl)cc1` was run?
Answer: 36.2%

Question: For `O=C(Nc1cc(Cl)c(F)c(Cl)c1)c1cc(Cl)ccc1NS(=O)(=O)c1ccc(Oc2ccccc2Cl)cc1`, which inhibition [2] is on record?
Answer: 24.3%

Question: With `O=C(Nc1ccccc1Oc1ccccc1)c1cc(Cl)ccc1NS(=O)(=O)c1ccc(Oc2ccccc2Cl)cc1` as the compound, how does the inhibition [2] read?
Answer: 54.2%

Question: For `O=C(Nc1ccccc1I)c1cc(Cl)ccc1NS(=O)(=O)c1ccc(Oc2ccccc2Cl)cc1`, which inhibition [2] is on record?
Answer: 26.7%

Question: Which inhibition [2] does the source give for `O=C(NCc1ccc(-c2cccs2)cc1)c1cc(Cl)ccc1NS(=O)(=O)c1ccc(Oc2ccccc2Cl)cc1` here?
Answer: 28.5%

Question: With `O=C(NCc1noc(-c2ccco2)n1)c1cc(Cl)ccc1NS(=O)(=O)c1ccc(Oc2ccccc2Cl)cc1` as the compound, how does the inhibition [2] read?
Answer: 48.1%

Question: For `O=C(NCc1noc(-c2cccs2)n1)c1cc(Cl)ccc1NS(=O)(=O)c1ccc(Oc2ccccc2Cl)cc1`, which inhibition [2] is on record?
Answer: 51.9%

Question: `O=C(Nc1ccc(-c2ccccc2)cc1)c1cc(Cl)ccc1NS(=O)(=O)c1ccc(Oc2ccccc2Cl)cc1` was tested. Which inhibition [2] did it give?
Answer: 26.5%

Question: How did the inhibition [2] turn out when `O=C(Nc1cc(Cl)c(O)c(Cl)c1)c1cc(Cl)ccc1NS(=O)(=O)c1ccc(Oc2ccccc2Cl)cc1` was run?
Answer: 84.9%

Question: Which inhibition [2] does the source give for `O=C(Nc1cccnc1Br)c1cc(Cl)ccc1NS(=O)(=O)c1ccc(Oc2ccccc2Cl)cc1` here?
Answer: 23%

Question: How did the inhibition [2] turn out when `O=C(Nc1cc(F)c(Br)c(F)c1)c1cc(Cl)ccc1NS(=O)(=O)c1ccc(Oc2ccccc2Cl)cc1` was run?
Answer: 23.4%

Question: With `O=C(NCCNC(=O)c1cc(Cl)ccc1NS(=O)(=O)c1ccc(Oc2ccccc2Cl)cc1)c1ccccc1Cl` as the compound, how does the inhibition [2] read?
Answer: 25%

Question: For `NC(=O)[C@H](Cc1ccc(O)cc1)NC(=O)C1CCN(c2ccc(C=O)cc2)CC1`, which inhibition [1] is on record?
Answer: 27%

Question: `O=C(c1cc(Cl)ccc1NS(=O)(=O)c1ccc(Oc2ccccc2Cl)cc1)N1CCC(n2c(=O)[nH]c3ccccc32)CC1` was tested. Which inhibition [2] did it give?
Answer: 15.6%

Question: With `CC(C)(CO)NC(=O)c1cc(Cl)cc(NC(=O)Cc2cccc(N3CCOCC3)c2)c1` as the compound, how does the inhibition (PRVABC59, Concentration 49.5 uM, Number of replicates 2.0, Standard deviation 3.0522593855592395 %) read?
Answer: -2.52%

Question: What about the inhibition (PRVABC59, Concentration 99.01 uM, Number of replicates 2.0, Standard deviation 3.368926317951112 %) of the same compound?
Answer: -0.793%

Question: And the inhibition (PRVABC59, Concentration 198.0 uM, Number of replicates 2.0, Standard deviation 2.506775358140388 %)?
Answer: 0.389%

Question: For `O=C(c1cc(Cl)ccc1NS(=O)(=O)c1ccc(Oc2ccccc2Cl)cc1)N1CCC[C@H](C(F)(F)F)C1`, which inhibition [2] is on record?
Answer: 20.5%

Question: With `CN(Cc1cccc2ccccc12)C(=O)c1cc(Cl)ccc1NS(=O)(=O)c1ccc(Oc2ccccc2Cl)cc1` as the compound, how does the inhibition [2] read?
Answer: 19.1%

Question: What does the source list for `O=C(NCCc1c[nH]cn1)[C@@]1(c2ccc(F)cc2)CCCNC1`?
Answer: inhibition (PRVABC59, Concentration 50.0 uM, Number of replicates 2.0, Standard deviation 1.8533531884648646 %): 1.12%; inhibition (PRVABC59, Concentration 100.0 uM, Number of replicates 2.0, Standard deviation 1.243259032729753 %): 2.94%; inhibition (PRVABC59, Concentration 200.0 uM, Number of replicates 2.0, Standard deviation 0.45116199355607794 %): 1.26%
